According to PubChem BioAssay (NCI):
About 79,000 compounds went through this panel and 15% of them were active in at least one assay; those are over-represented in the sample as a whole. The source made the active and inactive calls. Rule as the data show it: active = growth inhibition above about 70%; inactive = the rest.

assay: NCI Yeast Anticancer Drug Screen. Data for the mlh1 rad18 strain (AID 175); details: S. cerevisiae mlh1 rad18 strain growth inhibition; at 50.0 µM; stronger effect = higher value
Outline: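 Read-out is yeast growth inhibition, calculated against vehicle-only controls. The compound was applied to a strain engineered with DNA damage repair alterations.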

| SMILES | growth inhibition |
| --- | --- |
| c1ccc(Oc2c3ccccc3nc3ccccc23)cc1 | 87.9% (active) |
| CCCCNc1ccc(-c2ccc(NCCCC)cc2)cc1 | 59.5% (inactive) |
| ClCc1cccc2c(CCl)cccc12 | 12.4% (inactive) |
| Cc1cc2nc(C)c(C)nc2cc1C | -20.4% (inactive) |
| Nc1ccn(C2OC(CO)C(O)C2F)c(=O)n1 (configuration not stated) | -6.95% (inactive) |
| ClCC(Cl)C1CCC(Cl)C(Cl)C1 (configuration not stated) | 19.8% (inactive) |
| CCOC(=O)C(C#N)=C1CCN(C)CC1 | -5.6% (inactive) |
| CC(=O)NNC(=S)/N=C\C(C(=O)c1ccccc1)=C(/O)c1ccccc1 | -19.2% (inactive) |
| O=C1NC(=O)/C(=C\c2ccncc2)N1 | -56.5% (inactive) |
| O=S(Cc1ccccc1)/C(=C/NC(=S)Nc1cc(Cl)ccc1Cl)c1ccccc1 (configuration not stated) | 7.1% (inactive) |
| O=C(O)c1ccc([N+](=O)[O-])cc1S(=O)(=O)O | -4.55% (inactive) |
| FC(F)(F)c1cc(NC2=NCCN=C(Nc3cc(C(F)(F)F)cc(C(F)(F)F)c3)SS2)cc(C(F)(F)F)c1 | -15.6% (inactive) |
| Cn1c(=O)c2[nH]c(CCCCC(=O)O)nc2n(C)c1=O | 4.2% (inactive) |
| CC(C)c1ccc(C(=O)OCCCl)cc1 | 23.8% (inactive) |
| OCCOc1ccc(-c2cc(-c3ccccn3)nc(-c3ccccn3)c2)cc1 | 77.4% (active) |
| CSCCC(NC(=O)C(Cl)Cl)C(=O)O (configuration not stated) | 3.4% (inactive) |
| CCOC(=O)Nc1nccs1 | -4.6% (inactive) |
| N#C/C(=C\c1ccc2c(c1)OCO2)c1ccccc1 | 24.1% (inactive) |
| O=C(c1ccccc1O)N1CCCC1 | 10.8% (inactive) |

| SMILES | growth inhibition |
| --- | --- |
| O=S(Cc1ccccc1)/C(=C/NC(=S)Nc1ccccc1)c1ccccc1 (configuration not stated) | -7.15% (inactive) |
| c1ccc2[nH]c(Cc3nc4ccccc4[nH]3)nc2c1 | 10.2% (inactive) |
| N#C/C(=C\c1ccc(C#N)cc1)C(=O)c1ccccc1 | 18.9% (inactive) |
| CC(=O)CSc1ncnc2nc[nH]c12 | -5.3% (inactive) |
| CCOC(=O)CSCCC#N | 0.65% (inactive) |
| CCN(CC)CCCC(C)NC(=S)N/N=C(\C)c1ccccn1 (configuration not stated) | 42.7% (inactive) |
| CC(=O)NC(CCc1ccc(Cl)c(Cl)c1)c1cccc(O)c(=O)c1 (configuration not stated) | 88.9% (active) |
| C/C(O)=C(/C=N/C(=S)Nc1ccccc1)C(=O)Nc1ccccc1C | 24.9% (inactive) |
| C=CCN1CCCC1=O | 4.05% (inactive) |
| S=C=Nc1ccc2ccccc2c1 | 21.1% (inactive) |
| COc1ccc(NNS(=O)(=O)O)cc1 | 4% (inactive) |
| COC1OC(CO)C(OC)C(O)C1O (configuration not stated) | -2.2% (inactive) |
| Cc1[nH]nc(C(N)=O)c1[N+](=O)[O-] | 0.35% (inactive) |
| C=CCOc1ccc(Cl)cc1Cl | -1.75% (inactive) |
| C=C1CC2(OC1=O)C(=O)N(C)c1ccc(I)cc12 (configuration not stated) | 91.2% (active) |
| Cc1cc2c(C(C)C)c(O)c(O)c(C=Nc3ccccc3[N+](=O)[O-])c2c(O)c1-c1c(C)cc2c(C(C)C)c(O)c(O)c(C=Nc3ccccc3[N+](=O)[O-])c2c1O | -2.3% (inactive) |
| COC(=O)C1(CC(C)=O)NC(=S)NC(=O)C1C#N (configuration not stated) | -15.3% (inactive) |
| Nc1nc2nnc(-c3ccccc3)c(-c3ccccc3)n2n1 | -8.8% (inactive) |
